Screens from PubChem.
Only some compounds are listed: those with a hit (about 6% of all), similar ones and a draw of the others.
D1 ag – human D1 receptor agonism | P21728 | HEK293 T-REx D1 cells, calcium flux, agonist mode | activation, % at 2 µM | hit rate 1% among 360,000; in the data active = activation above about 30%
Target sequence (P21728 whole entry, looked up): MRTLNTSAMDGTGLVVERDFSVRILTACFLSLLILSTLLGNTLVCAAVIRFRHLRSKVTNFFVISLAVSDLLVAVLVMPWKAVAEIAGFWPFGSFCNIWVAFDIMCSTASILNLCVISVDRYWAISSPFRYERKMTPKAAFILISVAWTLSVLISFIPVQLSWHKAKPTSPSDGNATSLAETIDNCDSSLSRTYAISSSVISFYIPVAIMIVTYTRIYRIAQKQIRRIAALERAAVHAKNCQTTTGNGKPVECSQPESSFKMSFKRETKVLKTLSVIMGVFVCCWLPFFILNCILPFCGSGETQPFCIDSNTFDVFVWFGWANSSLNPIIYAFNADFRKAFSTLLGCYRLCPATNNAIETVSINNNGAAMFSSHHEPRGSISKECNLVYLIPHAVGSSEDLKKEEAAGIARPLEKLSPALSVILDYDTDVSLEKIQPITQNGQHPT
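Tetracycline-induced HEK293 TREx D1 cells, force-coupled to calcium signalling, were dye-loaded with a no-wash calcium kit. Compound was pin-added after a 10 s baseline. Fluorescence was read kinetically at 1 cycle/s for 180 s, with calcium rises flagged as agonism.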
D3 ag – agonists of human D3 dopamine receptor; max activation, %; P35462; hit rate 0.58% among 410,000; D3R DiscoveRx beta-arrestin cells, luminescence, 90 min; AID 652048; in the data active = max activation above about 30%
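Cells at 1500/well, incubated overnight, then treated with pinned compounds (dopamine as control) for 90 min at 37 degrees C. DiscoveRx reagent added for 30 - 60 minutes at room temperature; luminescence read.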
Chronic BCR inh – inhibitors of chronic active B-cell receptor signaling. ABC-DLBCL IkBa-CBG/CBR reporter, luminescence ratio, 4 h. Potency, µM (highest dose often 46.1 µM), hits mostly inhibitors. hit rate 0.05% among 340,000; active = well fitted inhibition curve with a large enough effect in the signal ratio, with a control signal flat, not every such curve was filed as active; inconclusive = small, poorly fitted or top-dose-only effect, or effect the other way, or a change in a side signal; the % refers to the signal ratio
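TMD8 human ABC-DLBCL cells with doxycycline-inducible IκBα–green luciferase fusion and unfused red luciferase, in 0.5% FBS medium; compounds up to 46 uM, 4 h at 37C. Green/red luminescence ratio, filter-overlap corrected, fitted to concentration-response curves.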
D3 antag – antagonists of human D3 dopamine receptor | D3R cells, DiscoveRx beta-arrestin luminescence, antagonist mode; stronger effect = lower value | max response, negative = inhibition, % | hit rate 2.5% among 360,000 | P35462; in the data active = max response below about -50%; inconclusive = no clear call, values can overlap the other calls
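Cells plated overnight at 1500 cells/well, then exposed to library compounds with dopamine controls for 90 minutes at 37 degrees C. DiscoveRx reagent added for 30–60 minutes at room temperature; luminescence read, quantitative HTS format.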
D1 antag – blocks dopamine activation of the human D1 receptor. P21728. HEK293 TREx D1 cells, calcium flux, dopamine EC80; stronger effect = lower value. activity change, negative = inhibition, % at 10 µM. hit rate 3.2% among 360,000. AID 504652; in the data active = activity change below about -30%
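Tetracycline-induced HEK293 Trex D1 cells, force-coupled to calcium, dye-loaded; compounds added and read 180 s, then EC80 dopamine added and calcium flux tracked kinetically another 180 s.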
D1 PAM – enhances dopamine response at the human D1 receptor; P21728; HEK293 TREx D1 cells, calcium flux, dopamine EC20 potentiation; potentiation, % at 10 µM; hit rate 0.036% among 360,000; AID 504651; in the data active = potentiation above about 30%
Each line names hits and unclear results; the compound was inactive in the other large screens; ! = repeats disagree.

O=c1oc(-c2ccco2)nc2ccccc12	Chronic BCR inh inconclusive, D3 antag -56.5, D1 antag -38.5
COc1ccc(NC(=S)NCCc2c[nH]c3ccccc23)c(OC)c1	D1 antag -36
Cc1ccc(S(=O)(=O)c2nc(S(=O)(=O)c3ccccc3)sc2N2CCN(C)CC2)cc1	D3 antag -86
CC(C)C(=O)Nc1cccc(C(=O)Nc2nnc(C(F)(F)F)s2)c1	none (no result: Chronic BCR inh, D3 antag)
COc1cccc(CNCCCSc2nnnn2C)c1	none (no result: Chronic BCR inh, D3 antag)
c1ccc(-c2ccccc2OCCCN2CCCCC2)cc1	D1 antag -54.4
COc1cccc(-n2c(=O)c3c(C)c(C(=O)N(C)C)sc3n(CC(=O)NCC3CCCO3)c2=O)c1 (stereo unspecified)	D1 antag -30
CCOC(=O)N1CCN(S(=O)(=O)c2ccc(C(=O)N(CCN(C)C)c3nc4ccc(Cl)cc4s3)cc2)CC1	D3 antag inconclusive, D1 antag -33
CN(C)CCCN(C(=O)c1nc2ccccc2s1)c1nc2ccc(F)cc2s1	none (no result: D1 ag, Chronic BCR inh, D1 antag, D1 PAM)
COc1cc(NC(=O)C2(C)CCN2C(=O)C(C)C)cc(OC)c1OC (stereo unspecified)	none (no result: D1 ag, Chronic BCR inh, D1 antag, D1 PAM)
CCCCNc1c(-c2ccc(OC)c(SC3CCCCC3)c2)nc2cnccn12	D3 ag 45, Chronic BCR inh inconclusive
O=C(CSc1nnc(-c2ccc(O)cc2)o1)c1ccc(Br)cc1	D1 ag 39, Chronic BCR inh inconclusive (no result: D3 antag)
CN1CCN(/C(=N\O)c2nonc2N)CC1	D3 antag -68, D1 antag -42
CC(C)C[C@@H](CO)N(Cc1ccccc1)S(=O)(=O)N(Cc1ccccc1)[C@@H](CO)CC(C)C	Chronic BCR inh inconclusive
Cc1ccccc1N=C1NC(=O)C(CO)(CO)S1	D1 antag -36
CCCCN(CC)CCNC(=O)CCC(=O)Nc1ccc2nc(N3CCN(C)CC3)cc(C)c2c1	D3 antag -57.0
O=C(NCCC1=CCCCC1)C1CCN(C(=O)c2ccc(Cl)cc2)CC1	D3 antag -131
CCOc1ccc2c(ccc(/C=C/c3cc(C)c4cccnc4c3O)[n+]2C)c1	D3 antag inconclusive (no result: D1 ag, Chronic BCR inh, D1 antag, D1 PAM)
CCCCc1cn([C@@H](CCCCNC(=O)OC(C)(C)C)C(=O)N2CCN(C(=O)OC(C)(C)C)CC2)nn1	none
Cc1ccc2c(c1)N(Cc1cccc(F)c1)C(=O)C(C)O2 (stereo unspecified)	none
O=C(NCCc1ccccc1)c1cc(-c2ccc(Cl)cc2)on1	none (no result: Chronic BCR inh, D3 antag)
O=S(=O)(c1ccc(Cl)cc1)c1snnc1-c1ccccc1	Chronic BCR inh inconclusive, D3 antag -64
Cn1c(CCN2CCCCC2)nc2cc(NS(=O)(=O)c3ccc(Cl)cc3)ccc21	Chronic BCR inh inconclusive, D3 antag -72
CCCN1CCC2(CC1)NC(C(=O)O)Cc1c2[nH]c2ccccc12 (stereo unspecified)	none
CCc1ccc(-n2nc(CO)c(C(=O)NCc3cccnc3)n2)cc1	none (no result: Chronic BCR inh, D3 antag)
COc1ccc(S(=O)(=O)N(C)c2ccc(C(=O)N3CCCCC3)cc2)cc1	D3 ag 38
CN(C)CCNC(=O)C(=O)Nc1ccc2c(c1)N(S(=O)(=O)c1cccs1)CCC2	D1 ag 56, Chronic BCR inh inconclusive
COc1cccc(NC(=O)CCN2CCN(c3ccccc3)CC2)c1	none (no result: Chronic BCR inh, D3 antag)
CCC1CCCN1Cn1cnc2c([nH]c3ccccc32)c1=O (stereo unspecified)	Chronic BCR inh inconclusive
CCCCOC(=O)c1ccc(NC(=O)c2cc(-c3ccccc3)on2)cc1	none (no result: Chronic BCR inh, D3 antag)
O=C(CCCN1CCC(NC(=O)c2ccccc2)CC1)c1ccc(Cl)cc1	D3 antag inconclusive
O=C(O)/C=C\C(=O)Nc1ccc(Oc2ccc(Br)cc2)cc1	D1 antag -31
COc1ccc2c(c1)CCc1c(C(=O)Nc3c(C)nn(Cc4ccccc4Cl)c3C)noc1-2	D1 antag -40 (no result: Chronic BCR inh, D3 antag)
Cc1ccc(C)c(CSc2nc3ccncc3n2CC(=O)Nc2ccc(N(C)C)cc2)c1	none (no result: Chronic BCR inh, D3 antag)
CC1CCN(C(=O)CSc2nc(-c3ccccc3)no2)CC1	none (no result: Chronic BCR inh, D3 antag)
Cc1ccc(C(=O)Nc2ccc(-c3nc4ccccc4o3)cc2)cc1Cl	none (no result: Chronic BCR inh, D3 antag)
COc1ccc2c(c1)CCc1c(C(=O)Nc3ccc(OC)c(OC)c3)noc1-2	D3 ag 34
COC(=O)c1ccccc1NC1=C/C(=N\S(=O)(=O)c2ccc(C(=O)O)cc2)c2ccccc2C1=O	Chronic BCR inh inconclusive, D3 antag -99 (no result: D1 PAM)
COC(=O)c1cccc(NS(=O)(=O)c2cccs2)c1C	none (no result: Chronic BCR inh)
N#CN1CCC(N[S+](=O)([O-])c2cccc(F)c2)CC1	none (no result: D3 ag, Chronic BCR inh, D3 antag)
COc1ccccc1NS(=O)(=O)c1cc([N+](=O)[O-])ccc1N/N=C/c1c[nH]c2ccccc12	D1 ag 61.3, D3 antag -87.6
CN(C)CCNC(=O)C1CCCNC1=O (stereo unspecified)	none
COc1ccc(CCNCc2c(OC)ccc3ccccc23)cc1OC	D1 ag 38
COc1cc(C(=O)NCC2CCCO2)cc(OC)c1OC (stereo unspecified)	Chronic BCR inh inconclusive
COc1ccc(Sc2ccc(-c3nc4cnccn4c3NC3CCCCC3)cc2OC)cc1	D3 ag 46 (no result: D1 ag, D1 antag, D1 PAM)
O=C(/C=C/c1ccc([N+](=O)[O-])cc1)c1ccccc(=O)c1O	D3 antag -107 (no result: D1 ag, Chronic BCR inh, D1 antag, D1 PAM)
Cc1nn2c(-c3cccnc3)ccnc2c1-c1ccccc1	D1 antag -44
Cn1c(SCc2cccc(F)c2)nc2c([nH]c3ccccc32)c1=O	none (no result: Chronic BCR inh, D3 antag)
CCN1CCN(c2ccc(NC(=O)c3ccc(F)cc3)cc2Cl)CC1	D1 antag -40
O=C(CN1C(=O)NC2(CCCCCC2)C1=O)c1ccc(Cl)cc1	Chronic BCR inh inconclusive
O=C(C1=C[C@@H](c2ccccc2)C[C@@H](OCc2ccc(CO)cc2)O1)N1CCN(Cc2ccc3c(c2)OCO3)CC1	D3 antag inconclusive
CCCCN=C(Nc1ccc(Cl)cc1)c1cccnc1	D3 antag -63.6
NC(=O)C1CCN(c2nc(-c3ccc(Br)cc3)cs2)CC1	Chronic BCR inh inconclusive, D1 antag -46!
CC(NCCC(c1ccccc1)c1ccccc1)c1ccccc1 (stereo unspecified)	D1 ag 60, Chronic BCR inh inconclusive
COC(=O)c1c(Oc2ccc(OC)cc2)nnc(-c2ccccc2)c1-c1ccccc1	none (no result: Chronic BCR inh, D3 antag)
Cc1ccc2c(c1)C1CN(C)CCC1N2Sc1ccccc1[N+](=O)[O-] (stereo unspecified)	Chronic BCR inh inconclusive, D3 antag inconclusive, D1 antag -95
CSc1cccc(CN2CCC(CO)(Cc3cccc(C(F)(F)F)c3)CC2)c1	D1 ag 41, Chronic BCR inh inconclusive, D3 antag inconclusive
